The values below come from PubChem BioAssay AID1456 (Vanderbilt High Throughput Screening Facility, 2008).

Screen size: about 190,000 compounds; about 4,100 (2.2%) were called active. The entries come from a sample that favours actives as a whole. A number with no mark means an inactive call.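 Rule for the calls: active = thallium flux slope and its plate-corrected score both differing from the plate sample mean at a set confidence after two filtering rounds, in either direction; inactive = the rest.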

Solute carrier family 12 member 5 (Homo sapiens), sequence (Q9H2X9 whole entry, looked up): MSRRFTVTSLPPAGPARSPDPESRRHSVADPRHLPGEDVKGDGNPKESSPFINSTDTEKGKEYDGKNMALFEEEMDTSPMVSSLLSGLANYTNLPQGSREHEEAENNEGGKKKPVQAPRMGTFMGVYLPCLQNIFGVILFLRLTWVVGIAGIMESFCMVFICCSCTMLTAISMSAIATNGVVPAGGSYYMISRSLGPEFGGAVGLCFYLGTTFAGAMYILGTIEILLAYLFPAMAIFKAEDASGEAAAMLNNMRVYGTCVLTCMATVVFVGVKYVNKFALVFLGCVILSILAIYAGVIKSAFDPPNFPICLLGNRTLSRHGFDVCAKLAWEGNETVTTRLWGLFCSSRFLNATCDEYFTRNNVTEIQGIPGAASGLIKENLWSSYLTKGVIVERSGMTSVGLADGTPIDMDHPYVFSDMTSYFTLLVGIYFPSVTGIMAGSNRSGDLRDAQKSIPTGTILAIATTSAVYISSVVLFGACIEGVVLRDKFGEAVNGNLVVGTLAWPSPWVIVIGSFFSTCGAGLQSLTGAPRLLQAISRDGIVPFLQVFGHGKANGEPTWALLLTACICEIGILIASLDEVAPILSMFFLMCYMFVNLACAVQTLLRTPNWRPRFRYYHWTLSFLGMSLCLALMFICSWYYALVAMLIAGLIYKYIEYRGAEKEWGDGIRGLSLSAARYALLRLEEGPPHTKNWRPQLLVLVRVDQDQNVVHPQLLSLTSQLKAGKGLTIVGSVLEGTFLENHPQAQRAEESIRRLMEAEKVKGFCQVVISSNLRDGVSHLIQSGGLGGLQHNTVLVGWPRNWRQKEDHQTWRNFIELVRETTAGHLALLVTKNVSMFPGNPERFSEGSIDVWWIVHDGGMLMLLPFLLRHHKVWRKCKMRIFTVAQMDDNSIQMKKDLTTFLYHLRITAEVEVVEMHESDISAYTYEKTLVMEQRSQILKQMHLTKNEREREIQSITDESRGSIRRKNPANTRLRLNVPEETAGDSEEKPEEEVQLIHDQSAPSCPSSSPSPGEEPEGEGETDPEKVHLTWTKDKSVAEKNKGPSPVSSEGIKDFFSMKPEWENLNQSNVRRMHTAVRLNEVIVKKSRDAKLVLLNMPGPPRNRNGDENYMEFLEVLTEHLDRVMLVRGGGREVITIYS

This assay concerns the target Solute carrier family 12 member 5 (Homo sapiens) (UniProt Q9H2X9). In words: KCC2 cotransporter modulators, thallium flux, primary screen, cell-based, HEK293 KCC2, FluoZin-2 fluorescence, MLSMR (AID 1456).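 Note: slope of fluorescence scaled to starting intensity during 10 to 20 s after thallium.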 As to conditions: KCC2 cells, thallium flux FluoZin-2 fluorescence; at 10 µM.
Consider `NC(=O)N1CCc2ccccc21`, for which the B-score of Tl+ flux slope (higher = more flux/activation; lower = inhibition) is 0.799.

For `COc1ccccc1-n1cnc2cc(NS(=O)(=O)c3ccccc3)ccc21`, the B-score of Tl+ flux slope (higher = more flux/activation; lower = inhibition) was -3.88 (active). For `CC(=O)N/C(=C\c1ccc(F)cc1)C(=O)NC(Cc1ccccc1)C(=O)O` (configuration not stated) the value was 0.0184; for `O=C(CCc1n[nH]c(=O)[nH]c1=O)N/N=C/c1ccc(Br)o1`, 0.0262; for `COc1ccc(NC(=O)CCN2C(=O)/C(=C/c3ccc4c(c3)OCO4)SC2=S)cc1`, -1.33. On to `Cc1cc(-c2csc(N)n2)c(C)n1Cc1ccccc1`, for which the B-score of Tl+ flux slope (higher = more flux/activation; lower = inhibition) was 1.01.

Turning to `CSc1ncnc2sc(C)c(C)c12`, the B-score of Tl+ flux slope (higher = more flux/activation; lower = inhibition) was 8.38 (active). For `Cc1c(C(=O)NC(=S)NCc2cccnc2)oc2ccccc12` the value was 13.6 (active). In the case of `Cc1nc(=O)c(-c2ccccc2)c(C)n1-c1ccc(Br)cc1`, the B-score of Tl+ flux slope (higher = more flux/activation; lower = inhibition) is -0.435.

In the case of `CC1CCCCN1S(=O)(=O)c1ccc(C(=O)Nc2nnc(-c3cccs3)o2)cc1` (configuration not stated), the B-score of Tl+ flux slope (higher = more flux/activation; lower = inhibition) was 6.64 (active). For `Cn1cccc1C(C#N)c1ccccc1C#N` (configuration not stated) the value was 1.43; for `CCOc1ccccc1N1CN(Cc2ccccc2)CNC1=S`, -0.426; for `Cc1ccc(OCc2nc(C#N)c(N3CCCC3)o2)cc1`, -0.743. Next, `O=C(COc1ccccc1[N+](=O)[O-])N/N=C/c1ccc[nH]1`: 1.37; `COc1cc(/C=C2/C(=O)NN(c3ccc(F)cc3)C2=O)cc([N+](=O)[O-])c1O`: -2.31; `COC(=O)CNC(=O)c1ccccc1[N+](=O)[O-]`: 0.532. Next, `c1ccc2[nH]c(-c3nc4ccccc4[nH]3)nc2c1`: 0.179; `COc1ccc(C2/C=C\CN(S(=O)(=O)c3cccs3)CC(=O)N2Cc2ccc(F)cc2)cc1` (configuration not stated): -3.16 (active); `Cc1c(NC(=O)CN2C(=O)C(=O)N(Cc3ccccc3)C2=O)c(=O)n(-c2ccccc2)n1C`: 0.0462. Consider `Cc1nc2cc(NC(=O)Nc3cccc(F)c3)ccc2n1C`, for which the B-score of Tl+ flux slope (higher = more flux/activation; lower = inhibition) is 0.703.

For the compound `Cc1coc2cc3oc(=O)c(CCC(=O)O)c(C)c3cc12`, the B-score of Tl+ flux slope (higher = more flux/activation; lower = inhibition) is -0.564. Next, `COc1ccc(Cl)cc1CSc1ncn[nH]1`: -1.03; `N#Cc1c(-c2cccs2)nc(SCC(=O)c2ccc(Br)cc2)[nH]c1=O`: -4.31.

Take `Cc1ccc(-c2nc(SCC(=O)Nc3ccccc3OC(F)F)c3c(C)c(C(=O)O)sc3n2)cc1`: the B-score of Tl+ flux slope (higher = more flux/activation; lower = inhibition) was -0.62. As to `Cc1ccc(C(=O)N/C(=C\c2ccco2)C(=O)NC2CCS(=O)(=O)C2)cc1` (configuration not stated), the B-score of Tl+ flux slope (higher = more flux/activation; lower = inhibition) was -1.21. Next, `CCN(CC)CCCN=Cc1c(O)n(-c2ccc(C)cc2)c(=O)c2ccccc12`: -0.624. For `Cc1nn(C)c(C(=O)NNC(=S)NC2CCCCC2)c1Cl` the value was -0.0757; for `Cn1c(C(=O)NCCc2ccsc2)cc2c(=O)n(C)c3ccccc3c21`, -3.14 (active).

As to `Cc1ccccc1-c1n[nH]c(=S)n1/N=C/c1ccc(-c2ccccc2Br)o1`, the B-score of Tl+ flux slope (higher = more flux/activation; lower = inhibition) was 5.28 (active).

Turning to `O=C(COC(=O)c1ccccc1C(=O)c1ccccc1)c1ccco1`, the B-score of Tl+ flux slope (higher = more flux/activation; lower = inhibition) was -0.42. For `COc1ccc(CNC(=O)C(Cc2ccccc2)n2cccc2)cc1` (configuration not stated) the value was -2.15; for `COc1cccc(CNC(=O)c2n[nH]c3ccccc23)c1`, -0.482; for `Cc1cccc(NC(=S)NC(=O)c2ccc(Br)o2)c1`, 143 (active). Next, `O=c1[nH]n(-c2cccc(Cl)c2)c2ncccc12`: 0.268; `C/C(=N\NC(=O)CC(C)C)c1c(C(F)(F)F)[nH]n(-c2nc3ccccc3s2)c1=O`: -1.82; `C/C(=N/NC(=O)c1ccc(Br)o1)c1ccc(C)o1`: 2.02. With `CCCCCC(=O)Nc1ccc(C(=O)N/N=C/c2ccc([N+](=O)[O-])cc2)cc1`, the B-score of Tl+ flux slope (higher = more flux/activation; lower = inhibition) is -0.55. For `CC(C)(C)c1ccc(C(=O)NCC(=O)OCN2C(=O)c3ccccc3C2=O)cc1` the value was 2.84 (active); for `COc1cccc(CNC(=O)CCN2C(=S)NC(C)(C)CC2C)c1` (configuration not stated), -1.19; for `CCOC(=O)C1Sc2[nH]c(=O)sc2C(c2ccc(Cl)cc2)C1C(=O)OCC` (configuration not stated), -3.93 (active). Next, `Cc1ccccc1Cn1c2ccccc2c2cnn(CC(=O)NCc3ccco3)c(=O)c21`: -0.21; `S=c1[nH]nc(-c2cc(-c3ccsc3)n[nH]2)n1-c1ccccc1`: -0.815; `S=c1[nH]nc(COc2ccccc2)n1-c1ccccc1`: 0.195.

Consider `COC(=O)c1sccc1NC(=O)c1cc(OC)c(OC)c(OC)c1`, for which the B-score of Tl+ flux slope (higher = more flux/activation; lower = inhibition) was -5.91 (active). For `S=c1[nH]nc(-c2cc(-c3ccccc3)n[nH]2)n1/N=C/c1c2ccccc2cc2ccccc12` the value was -1.01. Next, `Cc1ccc2cc(/C=N/NC(=O)[C@@H]3CCCN3)c(Cl)nc2c1`: 0.721; `COc1cc(OC)cc(C(=O)NCCSCc2ccco2)c1`: 2.23 (active); `CCCCN(C)Cc1c(C)[nH]c2ccc(Cl)cc2c1=O`: -0.235. In the case of `CCc1nnc(NC(=O)CSc2nc3c(c(=O)n2-c2ccccc2OC)SCC3)s1`, the B-score of Tl+ flux slope (higher = more flux/activation; lower = inhibition) was -2.34. Next, `CC1(C)CCSC(/C=C/c2ccccc2)=N1`: -1.21. As for `Cc1cccc(C)c1NC1=NC(=S)N(c2ccc(N(C)C)cc2)C1(C)C`, the B-score of Tl+ flux slope (higher = more flux/activation; lower = inhibition) is 4.28 (active). Next, `COc1ccc(NC(=O)c2cn(-c3ccccc3)nc2SC)cc1`: -1.58; `Fc1ccc(COc2ccc(-c3nnco3)cc2)cc1`: -1.14; `CCC1=C/C(=C\c2ccc3c(c2)OCO3)C(=O)S1`: -8.87 (active). Next, `CC(=O)c1sc(NC(=O)c2cccc3ccccc23)nc1C`: 3.04.

`CCC(C)Cn1c(O)cc2nn(-c3nc4ccccc4s3)c(=O)c-2c1C` (configuration not stated): the B-score of Tl+ flux slope (higher = more flux/activation; lower = inhibition) is 5.85 (active).

As for `CNC1(c2nnnn2-c2c(C)cccc2C)CCOC(C)(C)C1` (configuration not stated), the B-score of Tl+ flux slope (higher = more flux/activation; lower = inhibition) is -0.333.
